GC-B act – GC-B (human) receptor activation; P20594; HEK293-GC-B cells, CNP EC30, cGMP TR-FRET; 0% at EC30 CNP, 100% saturating CNP; activation, % at 10 µM; 0.11% of 370,000 active; AID 1920062;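 active = activation at 10 µM reaching about 35% in either raw or pattern-adjusted values, limit read from the data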
A3G deaminase – APOBEC3G (human) deaminase inhibition. Q9HC16. recombinant A3G, ssDNA deamination FAM/TAMRA fluorescence. inhibition, % at 20 µM. 0.28% of 330,000 active. AID 493012;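 active = inhibition of at least 40% at 20 µM, with no more than 30% in the related APOBEC3A deaminase screen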
FAS-TE inh – blocks the thioesterase domain of human fatty acid synthase. P49327. recombinant FAS-TE, OMFH fluorogenic substrate, fluorescence endpoint. inhibition, % at 15 µM. 0.67% of 360,000 active. AID 602261;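 active = compounds whose normalised, plate-corrected inhibition of enzyme fluorescence in the single-dose primary screen is 50% or more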
A3A deaminase – inhibitors of human APOBEC3A DNA deaminase; recombinant A3A, FAM/TAMRA ssDNA deamination fluorescence; inhibition, % at 20 µM; 0.41% of 330,000 active; AID 493011;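 active = at least 40% inhibition at 20 µM here, with at most 30% in a related deaminase screen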
GC-A act – GC-A (human) enzyme activation; activation, % at 10 µM; HEK293 GC-A cells, cGMP TR-FRET, EC30 ANP; 0% at EC30 ANP, 100% saturating ANP; AID 1671463; 0.14% of 370,000 active; P16066; in the data active = activation above about 40%
Numbers stand for hits; – = inactive; · = not tested or not shown; ! = a repeat was not active. A selection: hits, their analogues and other compounds. The true share with any hit is near 1.4%.

SMILES	GC-B act	A3G deaminase	FAS-TE inh	A3A deaminase	GC-A act
C=CCn1c(=O)c2c3c(sc2n2c(Nc4ccc(OC)cc4)nnc12)CCCC3	54	–	–	–	48
Cc1ccc(C2CC(=O)Oc3cc(O)ccc32)cc1 (stereo not drawn)	–	–	–	–	57
CCCCCCC(=O)N(O)C1CC(=O)N(c2ccc(Cl)cc2)C1=O (stereo not drawn)	–	40.5	–	–	–
Cc1ccc(S(=O)(=O)c2nnn3c2nc(NC2CCN(Cc4ccccc4)CC2)c2ccccc23)cc1C	·	–	86	–	·
CC(=O)c1ccc(NC(=O)C(C)OC(=O)CCCN=C2NS(=O)(=O)c3ccccc32)cc1 (stereo not drawn)	–	–	–	–	–
O=C1c2cc(Br)ccc2N(Cc2ccc(Br)cc2)S(=O)(=O)C1c1cc(Cl)c(Cl)cc1[N+](=O)[O-] (stereo not drawn)	·	–	82	–	·
O=C(CN1C(=O)CCC1=O)Nc1nc(-c2ccc3ccccc3c2)cs1	–	–	–	–	–
CC(=NNc1cc(C)c2cc(C)ccc2n1)c1ccccn1	–	·	·	·	–
Cc1sc2nc(COC(=O)c3ccc(O)cc3)[nH]c(=O)c2c1C	–	–	–	–	–
C[C@]12C(=O)N(c3cccc(F)c3)C(=O)N1[C@@H]1c3ccccc3OC[C@@H]1[C@H]2c1ccccc1	–	–	–	–	–
C[C@@]12C(=O)N(c3cccc(F)c3)C(=O)N1[C@H](c1ccc(F)cc1)[C@@H]1C(=O)N(C3CCCCC3)C(=O)[C@@H]12	·	–	–	–	·
Clc1ccc(OCCSc2ncccn2)cc1	–	–	–	–	55
Cc1ccc(C)c(NC(=O)CN2C(=O)CCSc3ccccc32)c1	–	·	·	·	–
CCC(=O)NC(=S)NNC(=O)c1ccc(O)cc1	85	–	–	–	–
C[C@@]12C(=O)N(Cc3ccccc3)CC(=O)N1[C@H]1c3ccccc3OC[C@@H]1[C@@H]2c1ccccc1	–	–	–	–	–
O=C1c2[nH]nc(-c3ccccc3)c2C(c2cccc(C(F)(F)F)c2)N1c1ccccc1 (stereo not drawn)	–	·	·	·	–
O=C(O)CSc1cc(C(=O)c2cc(F)ccc2O)cn2c(=O)c3c(-c4ccccc4)csc3nc12	–	–	66.4	–	–
S=c1[nH]nc(-c2ccco2)n1-c1ccccc1Cl	–	42	–	–	–
COC(=O)C1CN(Cc2ccc(F)cc2)CCS(=O)(=O)N1Cc1ccc(C)cc1 (stereo not drawn)	–	·	·	·	–
O=C(Oc1oc(-c2ccco2)nc1C=Nc1ccc(Cl)cc1)c1ccco1	–	–	–	–	44
CCCC1CCC2(CCCN2CCOC(=O)Nc2ccc(OC)cc2)CC1 (stereo not drawn)	–	·	·	·	–
COc1ccc(NC(=O)OCCN2CCCC23CCC(c2ccccc2)CC3)cc1 (stereo not drawn)	–	·	·	·	–
CCOC(=O)[C@]12CCCCC/C=C\1N(Cc1ccc(OC)cc1)C(=O)[C@H]2CC(=O)NCCCCc1ccccc1	–	·	·	·	–
CC1C(=O)N(Cc2cn(CCC3OCCO3)nn2)CCS(=O)(=O)N1Cc1ccc(-c2ccc(Cl)cc2)cc1 (stereo not drawn)	–	·	–	·	49
CN(C)CCC(=O)c1ccc(F)cc1	–	–	–	–	71.9
SMILES	GC-B act	A3G deaminase	FAS-TE inh	A3A deaminase	GC-A act
CCN(CC)c1ccc(C(=O)OCC(=O)N(C)Cc2ccccc2)cc1	–	–	–	–	–
O=C(/C=C/c1ccccc1[N+](=O)[O-])N1CCN(c2ccc(F)cc2)CC1	–	–	–	–	–
Cc1ccc(NC(=O)Cn2cc(C(=O)C3CC3)c3ccccc32)c(C)c1	–	–	–	–	–
O=C(NN1C(=O)c2ccccc2NC1c1ccc([N+](=O)[O-])o1)c1ccc([N+](=O)[O-])cc1 (stereo not drawn)	–	–	–	–	–
Cc1cccc(C2=NN(c3ccc(Br)cc3)[C@@H](C(=O)N3CCOC3=O)[C@@H]2c2ccccc2)c1	·	–	72	–	·
Cc1nc2ccc(Br)cc2c(-c2ccccc2)c1C(=O)O	–	–	–	–	44
Cc1cccc(Nc2nc3c(S(=O)(=O)c4ccccc4)nnn3c3ccccc23)c1	42	–	–	–	–
NC(c1csc(Nc2nccc(C(F)(F)F)n2)n1)C1CCCCC1 (stereo not drawn)	50	·	–	·	–
CCOC(=O)C1=NOC(C(=O)NCc2ccccc2)(C(=O)c2ccc(OC)cc2)C1 (stereo not drawn)	–	·	·	·	–
COC(=O)CSc1ncnc2c1sc1nc(N3CCOCC3)c3c(c12)CCCC3	–	–	–	–	–
O=C(Cc1ccc(-n2c(=O)c3ccccc3n(Cc3ccccc3Cl)c2=O)cc1)NCC1CCCO1 (stereo not drawn)	62	–	–	–	53
NC(=O)C1CCN(C(=S)c2ccc(-c3ccc(Br)cc3)o2)CC1	47.3	–	–	–	44.8

Compound activity: PubChem BioAssay, Sanford-Burnham Center for Chemical Genomics
